Data: paper doi:10.1101/2023.07.10.548322

target: alpha-synuclein (aSyn) WT (human, UniProt P37840 1-140); experiment: RNA Bind-n-Seq; conditions: ssRNA

Binding signal, 43.8 enrichment score:
GGGUGUUGGUUG
GGGUGGGCGGAU
GGGUGGGUUUGG
GGGGGUGGCAGA
GGCGGGGGGUGA
UGGGGUAUUGGG
CGGGUGGGAUGG
GUGGGGGGGCAU
GGAGGUAGGGAG
AGUGGCGGAGGG
GGAAUGGGGUGG
UAGGGGUUGUGG
GUGUAGGUGGGG
GUGUGGGGGCAG

Binding signal, 49.1 enrichment score:
UUGGGCGGGUAG
GGGGGGGGGGUG
GUGGAUGGCGGG
GCGGGAGGGCGG
GGCGGGCGGAGG
AGUGCGGGGGGG

Binding signal, 96 enrichment score:
GGGUGGGCGGGG

Binding signal, 54.6 enrichment score:
GGGCAGUGGAGG

Binding signal, 41.1 enrichment score:
CGUGGGGAGUGG
AGGGGAGCUGGG
GGCAGGCUGUGG
GUGGGUGUGGUA
GGGGUGAGGUGU
GGUGGAUGAGGG

Binding signal, 46.4 enrichment score:
GGGAGCGGGGGA
GGGGUGGUGUUG
UGGCGGGGUGGA
UGGGUUUGGGGG

Binding signal, 60.2 enrichment score:
GGGAUGUGUGGG
